Assay results reported in PubChem BioAssay AID489008 (National Center for Advancing Translational Sciences (NCATS), 2010).
Records with an inconclusive call do not appear. Calls of active or inactive are those of the source. Calls come from the whole dose curve; as a rule, active = well fitted inhibition curve with a large enough effect; inconclusive = small, poorly fitted or top-dose-only effect; inactive = flat fitted curve, though single readings scatter.

Target: Ferritin light chain (Equus caballus) (UniProt P02791)
Test: Confirmation Assay for Identification of Novel General Anesthetics; note: nearly all actives have a fitted effect of over 40% in size
Settings: apoferritin 1-aminoanthracene fluorescence displacement
Summary of the method: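 Competitive displacement of profluorescent 1-aminoanthracene from 10 uM horse-spleen apoferritin in 50% saturated 1-AMA/PBS; 10 min RT, fluorescence Ex 380/Em 535. Normalized to free 1-AMA and complex; four-parameter Hill fit.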
Potency is the fitted concentration of half-maximal effect.

Ferritin light chain (Equus caballus), sequence (P02791 2-175 limits assumed): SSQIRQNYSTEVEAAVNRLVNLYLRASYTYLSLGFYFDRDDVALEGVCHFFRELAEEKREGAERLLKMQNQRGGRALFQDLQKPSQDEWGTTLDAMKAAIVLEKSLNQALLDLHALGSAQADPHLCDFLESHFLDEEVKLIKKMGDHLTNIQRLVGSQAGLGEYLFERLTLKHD

Potency, active:
Cc1ccc(NC(=O)c2ccccc2)cc1OC(=O)c1ccccc1 28.2 µM
Cc1ccc(CNC(=O)c2nnn(-c3cccc(C)c3)c2N)cc1 17.8 µM
COc1cccc(NS(=O)(=O)c2ccc(Br)s2)c1 15.8 µM
Cc1ccc(NC(=O)Cn2nc(-c3ccco3)ccc2=O)cc1Cl 28.2 µM
O=C(Nc1nccs1)c1csc2c1CCCC2 8.91 µM
O=C(Nc1cccc(F)c1)N1CCCCCC1 12.6 µM
COC1CCCCC1Nc1cc(C)cc(C)c1 (stereo not drawn) 31.6 µM
O=C(COC(=O)/C=C/c1ccccc1Cl)NC1CCCCCC1 6.31 µM
O=C(Cc1ccccc1)N1CCc2ccccc21 14.1 µM
O=C(NC1CCCCCCC1)c1ccc(Br)o1 17.8 µM
O=C(NC1=NCCS1)C12CC3CC(CC(C3)C1)C2 15.8 µM
O=C1C(Cl)=C(N2CCOCC2)C(=O)N1c1ccccc1Cl 15.8 µM
Cc1ccccc1Cn1c(C)cc(C)c(C#N)c1=O 15.8 µM
Cc1ccccc1CSc1nsc(N)n1 17.8 µM
COc1ccccc1-c1cn(C(C)(C)C)nc1C 14.1 µM
O=C1c2ccsc2SCCN1Cc1ccc(Cl)cc1Cl 15.8 µM
Cc1ccc(C(=O)COC(=O)c2ccc(Br)o2)cc1C 15.8 µM
O=C1CCCc2ccccc2N1Cc1ccccc1Cl 15.8 µM
Cc1ccc(O)c(N=Nc2ccccc2)n1 22.4 µM
Cc1csc(Nc2ccccc2)n1 35.5 µM
CCCCCc1ccc(C2=NNC(=O)CC2)cc1 28.2 µM
O=C(NC1CCCCCC1)c1nnc(Cc2ccc(Cl)cc2)o1 15.8 µM
CC(=O)c1cccc(NC(=O)CN2C(=O)NC3(CCCCCCC3)C2=O)c1 14.1 µM
Cc1cc(OCC(=O)N(C)C2CCCCC2)cc(C)c1Cl 35.5 µM
CC1(C)CC(=O)N(Cc2ccccc2)C(=O)C1 8.91 µM
O=C(NC1CCCCCCC1)c1cc(COc2ccc3ncccc3c2)on1 12.6 µM
Cc1ccc(CCC(=O)Nc2cc(Cl)ccc2Cl)o1 7.94 µM
O=[N+]([O-])c1ccc(CNc2ccc(Cl)cc2)s1 22.4 µM
Cc1ccc(SCC(=O)N2N=CCC2c2ccccc2)cc1 (stereo not drawn) 15.8 µM
Cc1ccc(S(=O)(=O)NCCc2ccccc2)cc1 15.8 µM
COc1ccc(C2=Nn3c(nnc3-c3ccc(OC)cc3)SC2)cc1 22.4 µM
O=C(CCC(=O)c1ccc(Cl)cc1)OCC(=O)c1ccccc1 17.8 µM
CCc1ccc(CNC(=O)Cn2nc(-c3ccccc3)ccc2=O)cc1 10 µM
CC1CCCN(C(=O)COc2ccc(Nc3ccccc3)cc2)C1 (stereo not drawn) 25.1 µM
Clc1ccc(Nc2nc(C3CC3)cs2)cc1 39.8 µM
CCC(CC)C(=O)OCC(=O)NC12CC3CC(CC(C3)C1)C2 10 µM
O=C(CN1CCCC1)Nc1ccc(OCc2ccccc2)cc1 15.8 µM
COc1ccccc1OCC(=O)N1CCCCCCC1 12.6 µM
